Source: PubChem BioAssay
BoNT F protease = inhibitors of Botulinum neurotoxin F light chain protease | Multiplex microsphere protease cleavage assay, flow cytometry | inhibition, % at 10 µM | actives 0.22% (n = 360,000) | AID 588497; in the data active = inhibition above about 35%, passing the limit was not always enough; inconclusive = no clear call, values can overlap the other calls
Autofluor counter = counter-screen for toxin protease inhibitors: compound fluorescence; compound autofluorescence counterscreen, microsphere flow cytometry; stronger effect = higher value; fluorescence intensity (test concentration not listed); actives 3.1% (n = 360,000); AID 624483; in the data active = fluorescence intensity above about 16000; inconclusive = no clear call, values can overlap the other calls
BoNT-A LC inh2 = inhibitors of Botulinum neurotoxin A light chain protease. inhibition, % at 10 µM. actives 0.17% (n = 360,000). multiplex microsphere protease substrate cleavage, flow cytometry
Anthrax LF inh2 = anthrax lethal factor protease inhibition; P15917; multiplex microsphere protease cleavage assay, LF; inhibition, % at 10 µM; actives 0.12% (n = 360,000); AID 588501
Target sequence (P15917 whole entry, looked up): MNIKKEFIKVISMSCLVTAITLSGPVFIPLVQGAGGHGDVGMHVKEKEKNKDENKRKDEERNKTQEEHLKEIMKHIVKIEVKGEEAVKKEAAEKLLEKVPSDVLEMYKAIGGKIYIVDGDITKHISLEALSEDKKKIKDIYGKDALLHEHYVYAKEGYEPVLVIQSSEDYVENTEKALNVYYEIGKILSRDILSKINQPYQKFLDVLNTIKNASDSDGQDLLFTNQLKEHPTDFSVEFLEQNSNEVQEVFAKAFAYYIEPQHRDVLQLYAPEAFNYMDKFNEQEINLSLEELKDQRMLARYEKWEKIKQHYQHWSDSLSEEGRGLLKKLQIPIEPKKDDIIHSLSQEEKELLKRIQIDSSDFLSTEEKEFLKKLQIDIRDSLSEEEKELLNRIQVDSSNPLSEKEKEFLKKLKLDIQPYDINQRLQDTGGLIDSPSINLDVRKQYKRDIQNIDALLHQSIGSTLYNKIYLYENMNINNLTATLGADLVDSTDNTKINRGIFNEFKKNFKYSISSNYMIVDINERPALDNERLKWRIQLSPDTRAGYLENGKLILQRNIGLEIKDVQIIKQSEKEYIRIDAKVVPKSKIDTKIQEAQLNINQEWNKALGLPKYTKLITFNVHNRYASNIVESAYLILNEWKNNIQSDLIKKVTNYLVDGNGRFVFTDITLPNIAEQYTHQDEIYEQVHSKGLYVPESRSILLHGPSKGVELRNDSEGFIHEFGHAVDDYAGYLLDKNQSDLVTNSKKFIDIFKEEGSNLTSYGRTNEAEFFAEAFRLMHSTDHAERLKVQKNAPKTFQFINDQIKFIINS
3CLpro inhibitor = SARS-CoV 3CLpro protease inhibition. P0C6X7. recombinant SARS-CoV 3CLpro, quenched FRET peptide cleavage. inhibition, % at 6 µM. actives 0.14% (n = 290,000); in the data active = inhibition above about 12%
Of the large screens only hits and unclear results are named; the others gave an inactive call; ! = not active in a repeat. Sampled rows, rich in hits. Any-hit rate of the full collection: about 3.5%. Cut-off read from the data, not from the text of the source, unless noted: active = inhibition above about 30%; inconclusive = no clear call, values can overlap the other calls; inactive = below that.

CN(C)c1nc(N)nc(CSc2nnnn2-c2ccc(F)cc2)n1	Autofluor counter 23095
O=C(CSc1nnc2n(C3CCCCC3)c(=O)c3ccccc3n12)OC1CCCCC1	Autofluor counter 19972
O=C(COC(=O)COc1ccc(Cl)cc1Br)NCc1cccs1	none
CCC(C)c1ccc(O)c(N)c1 (configuration not stated)	Autofluor counter 16286
COc1ccc(OC)c(CNS(=O)(=O)c2cc(CN3C(=O)c4cccnc4C3=O)ccc2OC)c1	none
Cn1cnc([N+](=O)[O-])c1NCc1ccccc1	BoNT F protease 40.0, Anthrax LF inh2 inconclusive
CCOC(=O)CN(Cc1ccccc1)S(=O)(=O)c1ccc(NC(C)=O)cc1	Autofluor counter 21423
CN(C)c1ccc(C(=O)NNC(=O)c2ccc(Cl)cc2)cc1	none (no result: BoNT F protease, Autofluor counter, BoNT-A LC inh2, Anthrax LF inh2)
Cc1cc(C(=O)NCC(c2ccco2)N(C)C)no1 (configuration not stated)	Autofluor counter 19860
Cn1cc(C(CC(=O)O)C(=O)O)c2ccccc21 (configuration not stated)	Autofluor counter 23907
Cc1ccc2[nH]c(=O)c(CN(CCCN3CCOCC3)C(=O)NC3CCCCC3)cc2c1	Autofluor counter 22874, BoNT-A LC inh2 inconclusive
C=CCn1c(COC)nnc1SCC(=O)c1ccc(F)cc1	Autofluor counter 16919, BoNT-A LC inh2 inconclusive
COc1cc(N/C(=N/S(=O)(=O)c2ccccc2)c2ccccc2)ncn1	none
CCc1sc(C(=O)Nc2cccc(-n3cnnn3)c2)cc1C	none (no result: 3CLpro inhibitor)
C/C(=N/NC(=O)CNC(=O)CCc1ccccc1)c1ccc(Cl)cc1	none
O=C1CC(c2ccccc2)CC(O)=C1C=NCCN1CCN(C(=O)Nc2ccccc2)CC1 (configuration not stated)	Autofluor counter 22422
O=C(NC1(C(F)(F)F)C(=O)Nc2c1c(=O)[nH]c(=O)n2Cc1ccccc1)c1ccc(Cl)cc1 (configuration not stated)	Autofluor counter 16519
COC(=O)C1=C(N)Oc2cc(C)n(CCc3ccccc3)c(=O)c2C1c1cccnc1 (configuration not stated)	none
CC(C)(C)C(=O)CN1CCN(C2c3ccccc3-c3ccccc32)CC1	Autofluor counter 21967
CCc1nc2ccccc2n(CCOCCn2c(=O)c(CC)nc3ccccc32)c1=O	Autofluor counter 21722 (no result: 3CLpro inhibitor)
COC(=O)C(CCSC)NC(=O)c1cn(-c2ccc(OC)cc2)c(=O)c2ccccc12 (configuration not stated)	BoNT F protease 36
CC1=C(C(=O)Nc2ccccn2)C(c2ccc(Cl)cc2)NC(=S)N1 (configuration not stated)	none
CCn1c(=O)c(C(=O)CN2CCCc3ccccc32)c(N)n(Cc2ccccc2)c1=O	Autofluor counter 32189, BoNT-A LC inh2 inconclusive
O=C(NCc1ccc(F)cc1)c1cccnc1C(=O)O	none
CCOC(=O)c1c(C)[nH]c(C(=O)OCc2ccccc2)c1C	none
O=C(CC1C(=O)NCCN1Cc1ccccc1C(F)(F)F)NC1CCCC1 (configuration not stated)	none
CN(C)c1nc(SCCOC(=O)COc2ccc(Cl)cc2Cl)nc(N(C)C)n1	BoNT-A LC inh2 inconclusive
Fc1ccc(CSc2nncn2NCc2ccccc2)cc1	Autofluor counter 21851
COc1ccc(NC(=O)C2CCN(C(=O)Cc3ccccc3)CC2)cc1OC	none
CC1=NN(C(=O)Cn2ccc([N+](=O)[O-])n2)C(O)(C(F)(F)F)C1 (configuration not stated)	none
Cc1ccc(N=Cc2sccc2C)cc1C	none
O=C(CSc1nc(Cc2ccccc2)nc2ccccc12)c1ccc2c(c1)OCCO2	none
O=C(O)c1cc(-c2ccccc2)nc(-c2ccccc2)c1	none (no result: 3CLpro inhibitor)
COc1cccc2[nH]c3c(=O)n(CCCN4CCOCC4)cnc3c12	none
O=c1cc(-c2ccccc2)nc(SCc2ccc(F)cc2)[nH]1	none
O=C(C#Cc1ccccc1)NCc1ccccc1F	BoNT F protease inconclusive
O=C1c2ccccc2C(=O)N1CCC(=O)N1CCc2ccccc21	Autofluor counter 22459
O=C(CCS(=O)(=O)c1cccs1)Nc1ccc(C(=O)NCc2cccs2)cc1	Autofluor counter 22948
CCCCn1c(NCc2cccs2)nc2ccccc21	none
Cc1nc2c(C(=O)NCCc3ccccc3)c[nH]n2c(=O)c1Cl	Autofluor counter 21299
Cc1cccc(C)c1NC(=O)C1(C)CCC(=O)N1CCOc1ccccc1 (configuration not stated)	none (no result: 3CLpro inhibitor)
COC(=O)C1=C(NC(=O)c2cccc(OC)c2)CCS1	Autofluor counter 22750
Cc1ccc2cc(CN(CC3CCCO3)C(=O)C(C)C)c(=O)[nH]c2c1 (configuration not stated)	Autofluor counter 23042
CC(C)OP(=O)(c1ccc(N(C)C)cc1)C(O)c1ccncc1 (configuration not stated)	Autofluor counter 24190
O=C(Cn1nnc(-c2cccs2)n1)N1CCc2ccccc2C1	Autofluor counter 21633
CCCCCCNC(=O)Cc1nc2nc(C)cc(C)n2n1	Autofluor counter 20841
O=C1CSC(c2cccs2)N1c1ccccc1 (configuration not stated)	none
CCOc1cc(C2C(C(=O)N3CCCCC3)=C(C)NC3=C2C(=O)CC(C)(C)C3)ccc1O (configuration not stated)	Autofluor counter 23188
CC1(C)OC(=O)C(=NNc2ccccc2)C(=O)O1	none
CCn1nc(C)c(NC(=O)c2cc(Br)ccc2Cl)c1C	Autofluor counter 19900
O=C1c2ccccc2C(=O)N1CCSc1ccccc1	Autofluor counter inconclusive, BoNT-A LC inh2 inconclusive, Anthrax LF inh2 inconclusive
O=C(O)CN(c1ccccc1F)S(=O)(=O)c1ccccc1	Autofluor counter 21296, BoNT-A LC inh2 inconclusive
COc1ccc2nc(C)cc(SCC(=O)N/N=C/c3cccc4ccccc34)c2c1	Autofluor counter 19063
CCC(Sc1nc2cc3c(cc2c(=O)n1Cc1ccco1)OCO3)C(=O)Nc1cccc(OC)c1 (configuration not stated)	Autofluor counter 21154
COc1ccc(S(=O)(=O)N(C)CC(=O)N2CCCCCC2)cc1OC	none
c1ccc(-c2nnc(CSc3nnc(-c4cccs4)o3)o2)cc1	Autofluor counter 22467
O=C(NC1CCN(Cc2ccc(Cl)cc2)CC1)c1cn(-c2ccccc2)nc1-c1cccnc1	Autofluor counter 21980 (no result: 3CLpro inhibitor)
COc1ccc(CN(CCN(C)C)Cc2ccccc2)c(OC)c1	Autofluor counter 20994
Cc1sc2nc3c(C(=O)N4CCCC4)cc(C(=O)c4ccccc4O)cn3c(=O)c2c1C	none
COc1ccc(NC(=O)N2CCC(c3nc(-c4cccs4)no3)CC2)cc1	none
Cc1sc2nc(C)n(/N=C/c3ccccc3)c(=O)c2c1C	none
Cc1ccc2[nH]c3c(N4CCN(Cc5ccc6c(c5)OCO6)CC4)ncnc3c2c1	none (no result: BoNT F protease, Autofluor counter, BoNT-A LC inh2, Anthrax LF inh2)
O=C(O)C1CCCCC1C(=O)Nc1ccc(F)cc1F (configuration not stated)	Autofluor counter 20999
CC1CCCCN1N=Nc1nc2c([nH]1)c(=O)n(C)c(=O)n2C (configuration not stated)	none (no result: 3CLpro inhibitor)
CCOC(=O)c1ccc(-c2ccc(/C=N/NC(=O)c3cncc(Br)c3)o2)cc1	BoNT F protease inconclusive
CCOC(=O)c1nc(C)n(-c2ccc(Cl)cc2)n1	none
COc1ccc(C(=O)NCc2cccnc2)cc1OC	Autofluor counter 22834
O=C(NCc1cccc(C(F)(F)F)c1)C1CCCN(c2ncccn2)C1 (configuration not stated)	Autofluor counter 22625, BoNT-A LC inh2 inconclusive
